The source of these data is PubChem BioAssay (Tox21).

The nature of experiment [1]: qHTS assay to identify small molecule agonists of the TGF-beta/Smad signaling pathway (AID 1346859; active = well fitted activation curve with a large enough effect in the signal ratio in the repeat runs, not every such curve was filed as active; the % refers to the signal ratio; also: series mostly up to about 77 µM). The essentials: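 Stable Smad binding element-beta-lactamase HEK 293T cells; 5 hr compound exposure at 37 C under 5% CO2; 2 hr room-temperature substrate step; fluorescence excited at 405 nm, collected at 460 nm and 530 nm.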
Background: Quantitative high-throughput screening tests each substance at several concentrations.

Experiment [2] is described as follows: Caspase-3/7 induction in HepG2 cells by small molecules, qHTS assay (AID 1346978). Also: nearly all actives have a fitted effect of over 15% in size. Also: potency is read from the fitted curve at half-maximal effect. Summed up:
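Caspase-3/7 induction was measured by Caspase-Glo 3/7 luminescence (30 min, room temperature) after a 17 hr compound exposure of wild-type HepG2 cells seeded at 2,000 per well and pre-incubated 5 hr.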

Experiment [3] can be described thus: qHTS assay to identify small molecule antagonists of the progesterone receptor (PR) signaling pathway - cell viability counter screen (AID 1346798). Also: nearly all actives have a fitted effect of over 50% in size. Also: potency is read from the fitted curve at half-maximal effect. The essentials: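 ATP content as viability readout: CellTiter-Glo luminescence, 30 min room temperature, in PR-UAS-bla HEK293T cells after 16 hr compound/R5020 treatment at 37C and 5% CO2.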
Experiment [4] in a line: qHTS assay to identify small molecule agonists of the progesterone receptor (PR) signaling pathway - cell viability counter screen (AID 1346799; calls by dose curve; also: nearly all actives have a fitted effect of over 45% in size; also: potency is read from the fitted curve at half-maximal effect). Summed up: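 Cytotoxicity in PR-bla HEK293T cells: 16 h compound, 37C; CellTiter-Glo added post-FRET read; luminescence after 30 min RT.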
Experiment [5] can be described thus: qHTS assay to identify small molecule antagonists of the TGF-beta/Smad signaling pathway - cell viability counter screen (AID 1346824). Also: nearly all actives have a fitted effect of over 50% in size. The essentials:
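Cytotoxicity counter-screen run in the same wells as the beta-lactamase Smad reporter read: CellTiter-Glo luminescence after 30 min at room temperature. HEK 293T SBE-bla cells had 5 hr compound exposure at 37 C with TGF-beta1 (0.25 ng/mL stock).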

Experiment [6] in a line: qHTS assay to identify small molecule agonists of the TGF-beta/Smad signaling pathway - cell viability counter screen (AID 1346829). Also: nearly all actives have a fitted effect of over 45% in size. Also: potency is read from the fitted curve at half-maximal effect. Summed up:
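In parallel with the Smad reporter read, viability of HEK 293T cells stably carrying SBE-bla is quantified by ATP luminescence following 5 hr compound treatment.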

Experiment [7] is described as follows: Caspase-3/7 induction in CHO-K1 cells by small molecules, qHTS cell viability counter screen (AID 1346979). Also: nearly all actives have a fitted effect of over 35% in size. Also: potency is read from the fitted curve at half-maximal effect. The essentials: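 To flag cytotoxic compounds, treated CHO-K1 wild-type cells were given CellTiter-Fluor at 16hr and read fluorescently after 1hr at 37C; the caspase-3/7 luminescence was measured in these same wells.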
In experiment [8] the target is Thyrotropin-releasing hormone receptor (Homo sapiens) (UniProt P34981). Description: qHTS assay to identify small molecule antagonists of the thyrotropin-releasing hormone receptor (TRHR) signaling pathway (AID 1346877; active = well fitted inhibition curve with a large enough effect in the repeat runs, not every such curve was filed as active; also: potency is read from the fitted curve at half-maximal effect). Summed up:
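Antagonism is measured as suppression of the calcium response to 1 nM TRH in TRHR-HEK293 cells that have been dye-loaded for 2 h at 37 °C after overnight plating. Each compound is tested at 15 concentrations in triplicate.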

Experiment [9] shares this target. Description: qHTS assay to identify small molecule agonists of the thyrotropin-releasing hormone receptor (TRHR) signaling pathway (AID 1346891; calls by dose curve; also: potency is read from the fitted curve at half-maximal effect;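 as to activation: HEK293 cells expressing TRHR with calcium dye readout; series mostly up to about 58 µM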). Summed up:
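In 1536-format, 1500 TRHR-Hek293 cells per well grew 18 h, took up calcium dye for 2 h at 37 °C, received compound, and were read kinetically; 15-point titrations, triplicates.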

Experiment [10] can be described thus: Human pregnane X receptor (PXR) small molecule agonists, qHTS cell viability counter screen (AID 1346977). Also: nearly all actives have a fitted effect of over 50% in size. The essentials: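 Readout is CellTiter-Fluor fluorescence from PXR-Luc HepG2 cells. Plated cells rested 5hr, then were treated with compounds for 24hr at 37C and 5% CO2, with reagent present during the last hour.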

Values joined by “and” are separate entries in the source; they are usually repeats but may differ in a detail not shown here. Equal entries are not always repeated. Records with an inconclusive call do not appear. Some structures have more than one record in an assay (separate samples or runs), and their calls can disagree. Active and inactive are the calls of the source. Unless noted, calls follow the shape of the dose curve; as a rule, active = well fitted curve in the direction sought with a large enough effect in the repeat runs; inconclusive = weak or mixed curves; inactive = no such curve, though single readings can be large; an effect the other way counts as inactive or inconclusive.

Chain of Thyrotropin-releasing hormone receptor (Homo sapiens) (P34981 whole entry, looked up): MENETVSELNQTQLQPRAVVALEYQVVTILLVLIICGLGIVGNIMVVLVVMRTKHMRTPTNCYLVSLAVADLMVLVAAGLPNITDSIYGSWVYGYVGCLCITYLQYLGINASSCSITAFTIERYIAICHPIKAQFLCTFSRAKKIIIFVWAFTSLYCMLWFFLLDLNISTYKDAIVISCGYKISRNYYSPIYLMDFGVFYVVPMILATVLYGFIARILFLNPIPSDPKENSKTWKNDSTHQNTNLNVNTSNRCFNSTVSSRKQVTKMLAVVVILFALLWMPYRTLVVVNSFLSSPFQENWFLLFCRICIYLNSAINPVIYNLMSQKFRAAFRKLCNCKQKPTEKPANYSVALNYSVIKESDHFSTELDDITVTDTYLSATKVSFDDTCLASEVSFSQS

On to `CCCCCCCCCCCCn1cc[n+](C)c1`, for which, in experiment [1], the Potency result was “inactive”. For the same compound, the Potency in experiment [2] was 43.6 µM (active) and inactive.

Turning to `CC(Cl)(Cl)C(=O)O`, the Potency result in [3], in [4], in experiment [5], in [6], in [1] and in experiment [2] was “inactive” in each case. The Potency entry in [7] is “inactive”.

For `O=C(O)COc1ccc(Cl)cc1Cl`, the Potency result in [3], in [4], in [5], in [6], in experiment [1] and in [2] was “inactive” in each case. Besides, the Potency entry in experiment [7] was “inactive”.

Turning to `CC(=O)O`, the Potency result in experiment [3], in experiment [4], in experiment [5], in experiment [6], in experiment [1] and in experiment [2] was “inactive” in each case. In addition, the Potency result in experiment [7] is “inactive”.

Consider `CCCCCCCCn1cc[n+](C)c1`, for which the Potency entry in experiment [3], in [5], in experiment [6], in [1] and in experiment [2] was “inactive” each time. Also, in experiment [7], the Potency was 54.1 µM (active) and 49 µM (active) and 55 µM (active).

Turning to `CCCCCCCCCCCC(=O)O`, the Potency entry in [3], in experiment [4], in experiment [5], in experiment [6], in [1] and in experiment [2] was “inactive” throughout. The Potency entry in experiment [7] was “inactive”.

As for `O=C(O)c1nc(Cl)ccc1Cl`, the Potency result in experiment [3], in [4], in experiment [5], in experiment [6], in experiment [1] and in [2] was “inactive” throughout. The Potency entry in experiment [7] is “inactive”.

For the compound `CCCCCCCCCCCCCCCCn1cc[n+](C)c1`, the Potency result in experiment [4] was “inactive and 61.7 µM (active) and 30.7 µM (active)”. Further, the Potency entry in [1] and in experiment [2] was “inactive” throughout.

Regarding `CCOP(=S)(OCC)Oc1ccc2c(C)c(Cl)c(=O)oc2c1`, the Potency result in experiment [4], in experiment [5], in experiment [6], in [8], in [9] and in [10] was “inactive” each time. The Potency entry in experiment [2] and in experiment [7] was “inactive” each time.

Take `CCCCn1cc[n+](C)c1C`: the Potency result in experiment [3], in experiment [4], in [5], in experiment [6], in experiment [1] and in experiment [2] was “inactive” in each case. For the same compound, the Potency result in experiment [7] was “inactive”.

Regarding `Oc1cccc2cccnc12`, the Potency is 770 nM (active) and inactive in experiment [4]; 54.8 µM (active) and inactive and 10.6 µM (active) in [2]. Further, the Potency entry in [5], in experiment [6] and in experiment [1] was “inactive” throughout.

In the case of `CC[N+](CC)(CC)CC`, the Potency result in experiment [3], in experiment [4], in [5], in [6], in experiment [1] and in experiment [2] was “inactive” each time. Moreover, in experiment [7], the Potency result was “inactive”.

In the case of `COc1ccc(N)cc1`, the Potency result in experiment [3], in experiment [4], in experiment [5], in [6], in experiment [1] and in experiment [2] was “inactive” each time. In [7], the Potency entry is “inactive”.

In the case of `CCCC[N+]1(C)CCCCC1`, the Potency result in experiment [3], in experiment [4], in experiment [5], in experiment [6], in experiment [1] and in [2] was “inactive” in each case. In addition, the Potency entry in experiment [7] was “inactive”.

`CCCC[N+]1(C)CCCC1`: the Potency entry in experiment [3], in experiment [4], in experiment [5], in [6], in [1] and in [2] was “inactive” each time. Further, the Potency result in [7] was “inactive”.

With `CCCC[n+]1ccc(C)cc1`, the Potency entry in experiment [4] was “inactive and 60.8 µM (active)”; in experiment [8] it was “inactive and 24 µM (active)”; in experiment [9], “inactive and 15.5 µM (active)”; in experiment [2], “inactive and 54.2 µM (active)”; in [7] it was “inactive and 54.2 µM (active)”. The Potency result in [6] and in experiment [1] was “inactive” throughout.

Turning to `CCCCCCCCCCCCCC[P+](CCCCCC)(CCCCCC)CCCCCC`, the Potency in experiment [3] is 30.8 µM (active); in experiment [6], 15.6 µM (active) and 24.7 µM (active) and inactive; in experiment [7], 4.35 µM (active) and 6.16 µM (active) and 2.73 µM (active). In addition, the Potency result in experiment [1] and in experiment [2] was “inactive” each time.

For the compound `CCCCn1cc[n+](C)c1`, the Potency result in [3], in experiment [4], in experiment [5], in [6], in experiment [1] and in experiment [2] was “inactive” each time. The Potency entry in experiment [7] is “inactive”.

With `O=C(O)c1ccccc1O`, the Potency entry in [3], in experiment [4], in experiment [5], in experiment [6], in [1] and in experiment [2] was “inactive” throughout. For the same compound, the Potency result in [7] was “inactive”.

As to `O=S(=O)(O)O`, the Potency entry in [3], in experiment [4], in experiment [5], in [6], in experiment [1] and in experiment [2] was “inactive” each time. In experiment [7], the Potency result is “inactive”.
